Test results as given in PubChem BioAssay (NCATS).
Values joined by “and” are separate entries in the source; they are usually repeats but may differ in a detail not shown here. Equal entries are not always repeated. Inconclusive results are not listed. For part of these data: Results with a measured potency or affinity are listed apart. Active and inactive are the calls of the source.

How the values were obtained:
[1] = qHTS Assay for Identifying Gametocytocidal Compounds (AID 743244; active = well fitted curve in the direction sought with a large enough effect;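 note: % is set by controls: 0 for no effect and ±100 for the full control effect; actives lower the fluorescent signal which means gametocytes are killed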); conditions: P. falciparum 3D7 stage III-V gametocytes, alamarBlue, 72 h; max response: stronger effect = lower value
Procedure, shortened: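 Fluorescence at Ex 525/Em 598 nm, recorded 24 h after alamarBlue addition, reports residual metabolic activity of 3D7 gametocytes (stages III–V) following 72 h compound exposure at 37 °C, 5% CO2.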

[2] = qHTS profiling of the MIPE4 collection as inhibitors of Plasmodium falciparum (3D7) proliferation (AID 743344);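 note: scaled between DMSO vehicle wells and 0.29 µM artemisinin as full inhibition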; conditions: P. falciparum 3D7 in erythrocytes, SYBR Green DNA fluorescence, 72 h; at 28.5 µM (top of the series) unless noted
Procedure, shortened: (§1)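 Parasite DNA was quantified by SYBR Green I fluorescence (ex 485, em 535 nm) after overnight lysis in saponin/Triton buffer at room temperature. Cultures at 0.3% parasitemia and 2.5% hematocrit were first exposed to compound for 72 h at 37 C; signals were normalised to artemisinin (0.29 uM) and vehicle wells.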

[3] = qHTS profiling of the MIPE4 collection as inhibitors of Plasmodium falciparum (DD2) proliferation (AID 743345); conditions: P. falciparum Dd2 in erythrocytes, SYBR Green DNA, 72 h; at 28.5 µM (top of the series) unless noted
Procedure, shortened: as §1

[4] = qHTS profiling of the MIPE4 collection as inhibitors of Plasmodium falciparum (DD2) proliferation (Rep 2) (AID 743346); conditions: P. falciparum Dd2 in erythrocytes, SYBR Green DNA, 72 h; at 28.5 µM (top of the series) unless noted
Procedure, shortened: as §1

[5] = qHTS profiling of the MIPE4 collection as inhibitors of Plasmodium falciparum (HB3) proliferation (AID 743347);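 note: plate controls were DMSO vehicle wells for no effect and artemisinin wells for full effect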; conditions: P. falciparum HB3 in erythrocytes, SYBR Green DNA, 72 h; at 28.5 µM (top of the series) unless noted
Procedure, shortened: as §1

[6] = Ebola virus entry assay, blue channel fluorescence
[7] = Ebola virus entry assay, green fluorescence channel
[8] = Ebola virus entry assay, ratio channel readout
[9] = Ebola virus entry assay, blue channel fluorescence; remark: listed apart in the source
[10] = target: T1, Hexokinase-4 (Homo sapiens) + Glucokinase regulatory protein (Homo sapiens) (UniProt P35557+Q14397); test: qHTS assay for inhibitors of recombinant human GCK-GKRP interaction: Diaphorase-coupled assay (AID 743205; active = well fitted curve in the direction sought with a large enough effect)
T1 sequence (P35557 whole entry, looked up): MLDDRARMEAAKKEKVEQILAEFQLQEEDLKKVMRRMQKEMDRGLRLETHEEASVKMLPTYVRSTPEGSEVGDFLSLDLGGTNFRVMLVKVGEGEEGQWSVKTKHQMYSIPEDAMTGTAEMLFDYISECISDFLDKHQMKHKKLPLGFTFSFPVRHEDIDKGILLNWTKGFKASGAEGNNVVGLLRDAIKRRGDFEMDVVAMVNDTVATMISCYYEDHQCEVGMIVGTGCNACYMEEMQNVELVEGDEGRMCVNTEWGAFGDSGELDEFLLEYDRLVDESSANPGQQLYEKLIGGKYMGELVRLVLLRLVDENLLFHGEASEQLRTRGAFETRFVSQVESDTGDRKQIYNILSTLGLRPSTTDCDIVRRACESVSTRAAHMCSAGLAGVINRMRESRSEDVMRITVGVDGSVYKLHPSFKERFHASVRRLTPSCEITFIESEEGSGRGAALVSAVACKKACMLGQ
T1 sequence (Q14397 whole entry, looked up): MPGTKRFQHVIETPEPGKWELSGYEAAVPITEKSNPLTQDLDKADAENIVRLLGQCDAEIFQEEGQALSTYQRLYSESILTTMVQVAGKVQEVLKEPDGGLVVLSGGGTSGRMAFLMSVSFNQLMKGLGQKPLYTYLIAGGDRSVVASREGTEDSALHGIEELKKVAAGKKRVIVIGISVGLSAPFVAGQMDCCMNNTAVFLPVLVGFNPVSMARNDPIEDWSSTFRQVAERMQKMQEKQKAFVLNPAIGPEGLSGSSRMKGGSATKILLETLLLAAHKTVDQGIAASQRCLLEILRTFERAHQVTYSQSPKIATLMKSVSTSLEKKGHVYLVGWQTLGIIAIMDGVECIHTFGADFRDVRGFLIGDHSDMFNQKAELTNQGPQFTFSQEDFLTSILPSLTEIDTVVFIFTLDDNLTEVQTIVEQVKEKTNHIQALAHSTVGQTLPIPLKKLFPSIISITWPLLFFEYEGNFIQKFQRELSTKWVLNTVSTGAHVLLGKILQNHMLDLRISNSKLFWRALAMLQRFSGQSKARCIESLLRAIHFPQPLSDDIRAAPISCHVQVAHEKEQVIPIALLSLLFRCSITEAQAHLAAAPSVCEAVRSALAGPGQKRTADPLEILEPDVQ
Procedure, shortened: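 Signal derives from resorufin generated by diaphorase, linked to GCK turnover of glucose (5 mM) and ATP (0.4 mM). Enzyme complex was added after a 20-minute compound preincubation and monitored for 30 minutes.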

[11] = target: T1, Hexokinase-4 (Homo sapiens) + Glucokinase regulatory protein (Homo sapiens); test: qHTS assay for inhibitors of recombinant human GCK-GKRP interaction: ADP-Glo assay (AID 743206; active = well fitted curve in the direction sought with a large enough effect;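 note: plate controls were DMSO plus enzyme for no effect and no enzyme for full effect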)
Procedure, shortened: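 Pin-transferred compounds meet a 15 nM GST-GCK/15 nM FLAG-GKRP/2 uM S6P mix (dispense concentrations). ATP is then added to 0.4 mM final with 5 mM glucose, and the reaction runs 60 min at room temperature. ADP is quantified luminescently.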

[12] = target: T1, Hexokinase-4 (Homo sapiens) + Glucokinase regulatory protein (Homo sapiens); test: qHTS assay for inhibitors of recombinant human GCK-GKRP interaction: HTRF assay (AID 743207; active = well fitted curve in the direction sought with a large enough effect;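 note: 0% = DMSO with GCK present and -100% = DMSO wells lacking GCK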)
Procedure, shortened: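 Titration screening format: recombinant GST-GCK and FLAG-GKRP at 5 nM, S6P at 2 uM, labelled anti-tag antibodies, 60 min at RT, dual-wavelength HTRF readout.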

[13] = qHTS profiling for inhibitors of Plasmodium falciparum (3D7) proliferation (AID 743322);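 note: infected erythrocytes exposed to compound for 72 h before lysis; 100% = DMSO vehicle wells and 0% = 0.29 µM artemisinin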; conditions: P. falciparum 3D7 proliferation; at 28.7 µM (top of the series)
Procedure, shortened: as §1

[14] = qHTS profiling for inhibitors of Plasmodium falciparum (DD2) proliferation (AID 743323); conditions: lower = more inhibition; at 28.7 µM (top of the series)
Procedure, shortened: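 Parasite proliferation measured via DNA-dye fluorescence, as uninfected erythrocytes lack DNA. Cultures at 0.3% parasitemia and 2.5% hematocrit incubated 72 h with compound; signal scaled between vehicle and 0.29 uM artemisinin wells.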

[15] = Ebola virus entry assay, blue channel fluorescence; remark: listed apart in the source
[16] = Ebola virus entry assay, ratio channel
[17] = Ebola virus entry assay, green channel fluorescence

C[C@]12CC[C@@H]3c4ccc(OC(=O)N(CCCl)CCCl)cc4CC[C@H]3[C@@H]1CC[C@@H]2OP(=O)(O)O
86.9%: parasite growth, % of DMSO control [2]
inactive: max response [1] 0.678% and -5.22% | outcome [6] | outcome [7] | outcome [8] | outcome [9]
47.6%: growth, % of control [5]
97.1%: parasite growth remaining, % of DMSO control (lower = more inhibition) [3]
86.3%: parasite growth, % of control (lower = inhibition) [4]

CNC(C)[C@@H]1CC[C@@H](N)[C@@H](O[C@H]2[C@H](O)[C@@H](O[C@H]3OC[C@](C)(O)[C@H](NC)[C@H]3O)[C@H](N)C[C@@H]2N)O1 (stereo not given in full)
inactive: outcome [6] | outcome [7] | outcome [8] | outcome [9]

CCC[C@@H]1C[C@@H](C(=O)N[C@@H]([C@H]2O[C@H](SC)[C@H](O)[C@@H](O)[C@H]2O)[C@H](C)Cl)N(C)C1
inactive: outcome [6] | outcome [7] | outcome [8] | outcome [9]

CO/N=C(\C(=O)N[C@@H]1C(=O)N2C(C(=O)O)=C(C[N+]3(C)CCCC3)CS[C@H]12)c1csc(N)n1
inactive: outcome [6] | outcome [7] | outcome [8] | outcome [9]

CCOC(=O)[C@H](CCc1ccccc1)N[C@H]1CCCN2CCC[C@@H](C(=O)O)N2C1=O
inactive: outcome [6] | outcome [7] | outcome [8] | outcome [9]

CC(C)(C)NC(=O)[C@@H]1C[C@@H]2CCCC[C@@H]2CN1C[C@@H](O)[C@H](Cc1ccccc1)NC(=O)[C@H](CC(N)=O)NC(=O)c1ccc2ccccc2n1
inactive: outcome [6] | outcome [7] | outcome [8] | outcome [9]

CCNC(=O)[C@@H]1CCCN1C(=O)[C@H](CCCN=C(N)N)NC(=O)[C@H](CC(C)C)NC(=O)[C@@H](CC(C)C)NC(=O)[C@H](Cc1ccc(O)cc1)NC(=O)[C@H](CO)NC(=O)[C@H](Cc1c[nH]c2ccccc12)NC(=O)[C@H](Cc1cnc[nH]1)NC(=O)[C@@H]1CCC(=O)N1
inactive: outcome [6] | outcome [7] | outcome [8] | outcome [9]

O=C1Nc2ccc(Cl)cc2C(c2ccccc2)=NC1O (stereo not given)
inactive: max response [1] 6.98% and -4.42% | outcome [6] | outcome [7] | outcome [8] | outcome [9]

CO/N=C(/C(=O)N[C@@H]1C(=O)N2C(C(=O)O)=C(COC(N)=O)CS[C@H]12)c1ccco1
inactive: outcome [6] | outcome [7] | outcome [8] | outcome [9]

CN[C@H](CC(C)C)C(=O)N[C@H]1C(=O)N[C@@H](CC(N)=O)C(=O)N[C@H]2C(=O)N[C@H]3C(=O)N[C@H](C(=O)N[C@@H](C(=O)O)c4cc(O)cc(O)c4-c4cc3ccc4O)[C@H](O)c3ccc(c(Cl)c3)Oc3cc2cc(c3O[C@@H]2O[C@H](CO)[C@@H](O)[C@H](O)[C@H]2O[C@H]2C[C@](C)(N)C(O)[C@H](C)O2)Oc2ccc(cc2Cl)[C@H]1O (stereo not given in full)
inactive: outcome [6] | outcome [7] | outcome [8] | outcome [9]

CC[C@H]1OC(=O)[C@H](C)C(=O)[C@H](C)[C@@H](O[C@@H]2O[C@H](C)C[C@H](N(C)C)[C@H]2O)[C@](C)(OC)C[C@@H](C)C(=O)[C@H](C)[C@H]2N(CCCCn3cnc(-c4cccnc4)c3)C(=O)O[C@]12C
inactive: outcome [6] | outcome [7] | outcome [8] | outcome [9]

CC(C)c1nc(N(C)S(C)(=O)=O)nc(-c2ccc(F)cc2)c1/C=C/C(O)CC(O)CC(=O)O (stereo not given)
inactive: outcome [6] | outcome [7] | outcome [8] | outcome [9]

CN[C@@H]1CCc2[nH]c3ccc(C(N)=O)cc3c2C1
inactive: outcome [6] | outcome [7] | outcome [8] | outcome [9]

COCC1=C(C(=O)OC(C)OC(=O)OC(C)C)N2C(=O)[C@@H](NC(=O)/C(=N\OC)c3csc(N)n3)[C@H]2SC1 (stereo not given in full)
inactive: outcome [6] | outcome [7] | outcome [8] | outcome [9]

Clc1ccc2c(c1)C(c1ccccc1)=NCc1nncn1-2
inactive: outcome [6] | outcome [7] | outcome [8] | outcome [9]

CC(CCc1ccccc1)NCC(O)c1ccc(O)c(C(N)=O)c1 (stereo not given)
inactive: outcome [6] | outcome [7] | outcome [8] | outcome [9]

O=P1(N(CCCl)CCCl)NCCCO1 (stereo not given)
inactive: outcome [10] | outcome [11] | outcome [12]
108% and 105%: remaining parasite growth % (stronger effect = lower value) [13]
108% and 125%: activity, percent of control [14]

C1COC(NC(C2CC2)C2CC2)=N1
inactive: outcome [15] | outcome [16] | outcome [17]

COc1ccc2cc([C@H](C)C(=O)O)ccc2c1
inactive: outcome [15] | outcome [16] | outcome [17]

CC[N+](C)(CC)CCOC(=O)C1c2ccccc2Oc2ccccc21
inactive: outcome [15] | outcome [16] | outcome [17]

c1ccc2c(CC3=NCCN3)cccc2c1
active: AC50 [15] 39.8 µM
inactive: outcome [16] | outcome [17]

CC(=O)CC(c1ccc([N+](=O)[O-])cc1)c1c(O)c2ccccc2oc1=O (stereo not given)
inactive: outcome [15] | outcome [16] | outcome [17]

O=C1C(O)=C(O)C(=O)C(O)=C1O
inactive: outcome [15] | outcome [16] | outcome [17]

Cc1ccc(-c2ccccc2C#N)cc1
inactive: outcome [15] | outcome [16] | outcome [17]

CC(=O)Oc1cc(C(C)C)c(OCCN(C)C)cc1C
inactive: outcome [15] | outcome [16] | outcome [17]

COCCCN1CCC(NC(=O)c2cc(Cl)c(N)c3c2OCC3)CC1
inactive: outcome [15] | outcome [16] | outcome [17]

Cc1nnc(NS(=O)(=O)c2ccc(N)cc2)s1
inactive: outcome [15] | outcome [16] | outcome [17]
